Test [1] can be described thus: StAR promoter reporter inhibitors, counter-screen for LRH-1 inverse agonist project, cell-based, luminescence, high throughput (AID 651611; in the data active = inhibition above about 28%). Conditions: StAR promoter luciferase reporter counterscreen, at 3.6 µM, hits give high values.
The target in test [2] is Nuclear receptor subfamily 5 group A member 2 (Homo sapiens) (UniProt O00482). The test can be described thus: NR5A2 activity suppression in reporter cells – cell-based, luminescence, confirmation (AID 651613).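 Also: HEK293T cells co-transfected with LRH-1 and StAR promoter luciferase reporter; 0% = vehicle wells and 100% = parental cells lacking receptor.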 Conditions: cell-based LRH-1 luciferase reporter, inverse agonism; at 3.6 µM; hits give high values.
Sequence of Nuclear receptor subfamily 5 group A member 2 (Homo sapiens) (O00482 whole entry, looked up): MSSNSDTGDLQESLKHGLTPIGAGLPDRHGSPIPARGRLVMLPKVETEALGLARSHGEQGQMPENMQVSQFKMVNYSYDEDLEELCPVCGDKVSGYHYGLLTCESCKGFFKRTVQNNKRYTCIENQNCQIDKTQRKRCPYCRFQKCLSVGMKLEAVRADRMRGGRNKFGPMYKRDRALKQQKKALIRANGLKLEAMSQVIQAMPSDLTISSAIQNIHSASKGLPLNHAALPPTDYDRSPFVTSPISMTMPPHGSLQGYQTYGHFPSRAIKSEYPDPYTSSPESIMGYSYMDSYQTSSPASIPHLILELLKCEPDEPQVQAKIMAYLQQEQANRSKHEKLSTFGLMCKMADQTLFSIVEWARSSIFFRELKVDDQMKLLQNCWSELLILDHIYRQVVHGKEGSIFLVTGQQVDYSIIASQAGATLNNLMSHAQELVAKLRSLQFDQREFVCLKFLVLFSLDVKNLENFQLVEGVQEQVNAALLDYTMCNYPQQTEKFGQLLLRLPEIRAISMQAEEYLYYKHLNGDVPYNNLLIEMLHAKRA
Test [3] has as its target Steroidogenic factor 1 (Homo sapiens) (UniProt Q13285). Briefly: inverse agonism at SF1 nuclear receptor – cell-based, luminescence, high throughput, counter-screen for LRH-1 inverse agonist project (AID 651614; in the data active = inhibition above about 44%;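 also: cells cotransfected with StAR promoter reporter and SF1 expression vector; 0% = vehicle on cells with receptor and 100% = vehicle on cells lacking receptor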). The settings on record: cell-based SF1 luciferase reporter, at 3.6 µM, hits give high values. On the technique in general: The purpose of a counterscreen is to sort out artefacts and off-target activity.

A short description of test [4]: compounds suppressing VP16-driven luciferase signal – cell-based, luminescence, high throughput, counter-screen for LRH-1 inverse agonist project (AID 651615; in the data active = inhibition above about 33%). Conditions: Gal4-VP16 luciferase reporter cells, at 3.6 µM, hits give high values.

A word on the inhibition: it is the drop in the measured response relative to a control, in per cent.

A number with no mark means an inactive call. The source made the active and inactive calls. Rule as the data show it, unless noted: active = inhibition above about 42%; inactive = the rest.

Sequence of Steroidogenic factor 1 (Homo sapiens) (Q13285 whole entry, looked up): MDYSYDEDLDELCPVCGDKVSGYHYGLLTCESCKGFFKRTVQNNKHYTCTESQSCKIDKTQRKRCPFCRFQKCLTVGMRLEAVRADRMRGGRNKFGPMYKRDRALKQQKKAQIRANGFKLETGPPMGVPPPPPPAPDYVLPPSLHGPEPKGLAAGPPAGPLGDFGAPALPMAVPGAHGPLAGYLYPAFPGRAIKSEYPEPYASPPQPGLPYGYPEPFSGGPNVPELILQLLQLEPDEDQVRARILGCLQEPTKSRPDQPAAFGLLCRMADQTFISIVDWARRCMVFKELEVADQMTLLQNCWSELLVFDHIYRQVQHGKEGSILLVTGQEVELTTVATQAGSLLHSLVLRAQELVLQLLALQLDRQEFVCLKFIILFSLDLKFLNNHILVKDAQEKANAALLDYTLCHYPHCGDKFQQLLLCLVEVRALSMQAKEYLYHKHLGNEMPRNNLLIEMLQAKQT

`O=C(NCCN1CCOCC1)c1ccc2c(c1)N(Cc1ccccc1F)C(=O)CS2`: the inhibition in test [1] is 11.1%; in test [2], 42.4% (active); in test [3], 36.2%; in test [4] it was -9.87%.
For `Cc1ccc(SCC(=O)Nc2ccc(N3CCOCC3)cc2)c(C)c1` the same measures were 16.4%, 63.3% (active), 56.5% (active) and -1.3%.
With `CS(=O)(=O)c1ccc(-c2cc(NC=O)c3ncc(-c4ccc(F)cc4)n3c2)cc1`, the inhibition in test [1] was 13.9%; in test [2], 56% (active); in test [3] it was 55% (active); in test [4], 1.21%.
The like results for `CCOc1ccc(OCCN2C(=O)NC(Cc3c[nH]c4ccccc34)C2=O)cc1` (centres undefined) were, in that order, 13.2%, 54.9% (active), 58.2% (active) and 4.66%.
For `COc1cc(/C=N/NC(N)=S)ccc1OCC(=O)Nc1ccc(C)cc1` the same measures were -3.71%, 48.1% (active), 60% (active) and -1.66%.
For `Clc1ccccc1-c1nc(N/N=C/c2cccnc2)c2ccccc2n1` the same measures were 6.03%, 52.3% (active), 53.3% (active) and -7.84%.
Turning to `CC(C)N1CCc2c(sc(NC(=O)c3ccc([N+](=O)[O-])o3)c2C(N)=O)C1`, the inhibition was 37.6% (active) in test [1], 55.4% (active) in test [2], 56.4% (active) in test [3] and -8.36% in test [4].
The like results for `O=C(Nc1ccc(N2CCN(C(=O)c3cccs3)CC2)cc1)c1ccc([N+](=O)[O-])o1` were, in that order, 43.4% (active), 67.3% (active), 70.4% (active) and 7.47%.
For `CC(=O)N1CCN(c2ccc(NC(=O)c3ccc([N+](=O)[O-])o3)cc2Cl)CC1` the same measures were 22.9%, 60% (active), 65.1% (active) and -26.3%.
In the case of `CCCN(CC(=O)Nc1ccc(C(C)=O)cc1)CC(=O)Nc1ccccc1C`, the inhibition in test [1] is 1.27%; in test [2], 62.4% (active); in test [3], 56% (active); in test [4] it was 9.79%.
For `COC(=O)c1ccc(NC(=O)COc2cccc(-n3cnnn3)c2)cc1` the same measures were -5.38%, 41.3% (active), 32.5% and -9.98%.
Consider `CC(=O)N1CCc2c(sc(NC(=O)Cc3ccc(F)cc3)c2C#N)C1`, for which the inhibition was 21.4% in test [1], 65.3% (active) in test [2], 57.6% (active) in test [3] and -35.5% in test [4].
Consider `Cc1cccc(OCC(=O)Nc2ccncc2)c1C`, for which the inhibition in test [1] was 6.9%; in test [2], 60% (active); in test [3], 61.9% (active); in test [4] it was 36.1% (active).
For `CN(C)CCNC(=O)c1cccc2nc3cccc(F)c3nc12` the same measures were 63.9% (active), 81.5% (active), 72.1% (active) and 55% (active).
For `CCOc1ccc(NC(=O)CSc2nc3cccnc3n2CCOC)cc1`, the inhibition in test [1] is 21.3%; in test [2], 64.4% (active); in test [3], 62.1% (active); in test [4] it was -10.9%.
With `Cc1cc(NC(=O)C(Cl)Cl)cc2c1OCO2`, the inhibition was 10.4% in test [1], 59.2% (active) in test [2], 45.6% (active) in test [3] and -10.1% in test [4].
For `CCCn1c(=NC(=O)CCS(=O)(=O)c2ccccc2)sc2cc(S(N)(=O)=O)ccc21` the same measures were 1.11%, 32.3%, 31.1% and -13.8%.
For `CN(C)S(=O)(=O)c1ccc(C(=O)NCc2ccc3[nH]c4c(c3c2)CCCC4)cc1` the same measures were 24.6%, 39.3%, 54.4% (active) and -9.28%.
The like results for `O=C(OCC(=O)N1CCN(C(=O)COC(=O)c2ccc(O)cc2O)CC1)c1ccc(O)cc1O` were, in that order, 14.4%, 61% (active), 61.2% (active) and 3.8%.
As to `O=C(NCc1ccco1)c1ccc([N+](=O)[O-])o1`, the inhibition was 7.6% in test [1], 60.5% (active) in test [2], 59.6% (active) in test [3] and -13.8% in test [4].
With `NC(=S)Nc1ccc(Oc2ccc(NC(N)=S)cc2)cc1`, the inhibition in test [1] is 5.35%; in test [2] it was 31.2%; in test [3] it was 40%; in test [4], -6.09%.
The like results for `c1ccc2c(c1)C1=NCCN1c1ccccc1-2` were, in that order, 20%, 104% (active), 50.2% (active) and 87.8% (active).
For `COc1ccc2c(c1)CCN(C(=O)CCl)C2C1C(=O)CCCC1=O` (centres undefined) the same measures were 10.2%, 59% (active), 54.4% (active) and -6.95%.
For `CN(C)c1ccc(C=c2c3ccccc3n3c2cc(-c2ccc(Cl)cc2)[n+]3C)cc1` the same measures were 5.51%, 102% (active), 69% (active) and 86.3% (active).
`O=c1c2ccccc2ncn1Cc1ccco1`: the inhibition was 1.6% in test [1], 10.5% in test [2], 18.4% in test [3] and 0.81% in test [4].
In the case of `CC(=O)C1=C(c2ccc(Br)cc2)C(=O)c2ccccc2C1=O`, the inhibition in test [1] was 74.3% (active); in test [2] it was 101% (active); in test [3], 78.1% (active); in test [4], 92% (active).
